According to the supplement of paper PMC10981050:
“And” between values parts separate entries of the source, which are not always exact repeats. Identical values can stand only once. Counter-ions that a name gives are not always drawn.

Columns and labels:
Test in all cases: cell viability relative to vehicle control; higher = less cytotoxic
Conditions in all cases: 10 µM
K562 = test system: K562
Procedure, shortened: (§1)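 CRISPR-edited SRSF2 P95 mutant and isogenic wild-type clones of four leukaemia lines were screened against Selleck bioactive, kinase and epigenetic probe libraries, with identity-inconsistent compounds removed. Compounds were acoustically dispensed into 384-well plates at a single 10 µM dose, with 2000 cells in 50 µL medium per well. After 48 h, supernatant was removed and CellTiter-Glo luminescence was read. Viability was expressed as percent of the on-plate DMSO vehicle control, analysed in Genedata Screener.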

MARIMO = test system: MARIMO
Procedure, shortened: as §1

MOLM14 = test system: MOLM14
Procedure, shortened: as §1

OCI-AML2 = test system: OCI-AML2
Procedure, shortened: as §1

Structure (SMILES)	cell viability (K562; SRSF2 genotype: SRSF2 P95H/wt)	cell viability (K562; SRSF2 genotype: SRSF2 wt/wt) [%]	cell viability (MARIMO; SRSF2 genotype: SRSF2 P95H/wt) [%]	cell viability (MARIMO; SRSF2 genotype: SRSF2 wt/wt) [%]	cell viability (MOLM14; SRSF2 genotype: SRSF2 P95H/wt) [%]	cell viability (MOLM14; SRSF2 genotype: SRSF2 wt/wt) [%]	cell viability (OCI-AML2; SRSF2 genotype: P95H/wt) [%]	cell viability (OCI-AML2; SRSF2 genotype: wt/wt) [%]
COc1cc2oc(-c3ccccc3)cc(=O)c2c(OC)c1OC [5,6,7-Trimethoxyflavone]	109% and 110%	107	99.9	96.3	111	110	85.1	87.3
CC12CCC(CC1)C(C)(C)O2 [Eucalyptol]	104% and 102%	104	101	101	104	101	102	103
COc1ccc(C(NC(=O)c2cnc(-c3cccnn3)[nH]c2=O)c2ccc(OC)cc2)cc1	115% and 108%	111	99	99.6	104	104	106	113
CC[C@@H]1/C=C(\C)C[C@H](C)C[C@H](OC)[C@H]2O[C@@](O)(C(=O)C(=O)N3CCCC[C@H]3C(=O)O[C@H](/C(C)=C/[C@@H]3CC[C@H](Cl)[C@H](OC)C3)[C@H](C)[C@@H](O)CC1=O)[C@H](C)C[C@@H]2OC [Pimecrolimus]	66% and 70.4%	64.5	80.5	70.7	65.7	67.3	58.1	57.8
CNC[C@@H](O)c1ccc(O)c(O)c1 [L-Adrenaline (Epinephrine)]	101% and 90%	96.3	104	101	87.9	99.3	115	104
Cc1ccc(Nc2nccc(N(C)c3ccc4c(C)n(C)nc4c3)n2)cc1S(N)(=O)=O [Pazopanib HCl]	49.1% and 57.7%	51	54.5	46.3	36.4	39.8	28.3	33.9
Cc1nc(C)c(C)nc1C [Ligustrazine hydrochloride]	97.2% and 97.7%	91.8	89.8	102	95.8	98.7	87.8	107
C[C@@H]1CC[C@@]2(OC1)O[C@H]1C[C@H]3[C@@H]4CC=C5C[C@@H](O[C@@H]6O[C@H](CO)[C@@H](O)[C@H](O[C@@H]7O[C@H](CO)[C@@H](O)[C@H](O)[C@H]7O)[C@H]6O[C@@H]6O[C@@H](C)[C@H](O)[C@@H](O)[C@H]6O)CC[C@]5(C)[C@H]4CC[C@]3(C)[C@H]1[C@@H]2C [Gracillin]	31.2% and 29.4%	1.47	70.2	11.4	12	0.55	5.61	4.21
COc1cc2ncnc(Nc3ccc(O)c(Br)c3)c2cc1OC	93.8% and 101%	96.4	85.4	84.6	32.4	24.3	61.8	63.9
CC(=O)OC1C[C@H](C)CCC1C(C)C (stereo partly drawn) [(1R)-(-)-Menthyl acetate]	98% and 101%	101	92.4	97.6	98.5	106	104	114
C[C@@H]1O[C@@H](O[C@H]2[C@H](Oc3cc(O)c4c(c3)O[C@H](c3ccc(O)cc3)CC4=O)O[C@H](CO)[C@@H](O)[C@@H]2O)[C@H](O)[C@H](O)[C@H]1O [Naringin (Naringoside)]	101% and 119%	111	102	107	106	109	112	100
CC(ONC(=O)c1cc(C(F)(F)F)cc(C(F)(F)F)c1)C(=O)Nc1ccc(Cl)cc1 (stereo unspecified)	78.9% and 81%	78.8	95.5	102	88.7	93.2	82	90.7
CC(C(=O)O)C(=O)O [Methylmalonate]	102%	100	98.2	110	97	103	90.5	107
O=S(=O)(O)c1cc(O)ccc1O [Calcium Dobesilate]	104% and 94.7%	103	103	110	98.4	103	104	103
Cc1cc(C)cc(C(=O)NOCCCCCC(=O)NO)c1	1.41% and 17.1%	4.57	7.1	10.6	0.7	0.46	2.75	5.29
Clc1ccc(C(Cn2ccnc2)OCc2ccc(Sc3ccccc3)cc2)c(Cl)c1 (stereo unspecified) [Fenticonazole nitrate]	76.5% and 67.7%	63.8	62.4	78	70.6	73	63.3	69.1
COc1ccc(-c2oc3c(CC=C(C)C)c(O)cc(O)c3c(=O)c2O[C@@H]2O[C@@H](C)[C@H](O)[C@@H](O)[C@H]2O)cc1 [Baohuoside I]	101% and 98.2%	90.4	94.6	107	87.8	88.5	101	107
CCCCC[C@H](O)/C=C/[C@H]1[C@H](O)CC(=O)[C@@H]1C/C=C\CCCC(=O)O [Dinoprostone]	99%	99.1	91.4	79.3	59.1	62	74.5	67.5
Cc1ccc(C(=O)Nc2cccc(C(F)(F)F)c2)cc1Nc1nc(-c2cccnc2)nc2c1cnn2C	65.9% and 77.9%	64.2	46.1	60.5	91	110	87	82.7
COc1ccc(S(=O)(=O)Nc2nc(-c3cccc([N+](=O)[O-])c3)cs2)cc1OC	104% and 99%	92.7	97.4	112	93.3	100	95.4	108
O=c1sn(-c2cccc3ccccc23)c(=O)n1Cc1ccccc1 [Tideglusib]	77.4% and 78.3%	82.9	70.7	79.9	55.5	68.8	54.7	53.3

Structure (SMILES)	cell viability (K562; SRSF2 genotype: SRSF2 P95H/wt)	cell viability (K562; SRSF2 genotype: SRSF2 wt/wt) [%]	cell viability (MARIMO; SRSF2 genotype: SRSF2 P95H/wt) [%]	cell viability (MARIMO; SRSF2 genotype: SRSF2 wt/wt) [%]	cell viability (MOLM14; SRSF2 genotype: SRSF2 P95H/wt) [%]	cell viability (MOLM14; SRSF2 genotype: SRSF2 wt/wt) [%]	cell viability (OCI-AML2; SRSF2 genotype: P95H/wt) [%]	cell viability (OCI-AML2; SRSF2 genotype: wt/wt) [%]
C=C[C@@H]1CNC(=S)O1 [Epigoitrin]	103% and 97.6%	101	91.3	93.1	101	99.2	103	104
Fc1ccc(Cn2c(Cl)nc3ccccc32)cc1 [2-Chloro-1-(4-fluorobenzyl)benzimidazole]	77.4% and 80.8%	86.5	64.6	64.5	77.2	84	28.5	36.5
CCCCC1OC(=O)c2ccccc21 (stereo unspecified) [3-n-Butylphathlide]	93.7% and 104%	91.5	91.9	104	99.8	96.7	90.6	94.2
O=C(O)C=CCCCCCCCO [Royal jelly acid]	103% and 104%	102	104	105	98.5	102	110	112
Cc1c(Cc2ccc3ccccc3n2)c2cc(F)ccc2n1CC(=O)O	102% and 99.7%	98.8	97.5	108	98.5	103	90.4	107
O=C(O)COc1ccc(Br)cc1C=C1SC(=S)N(Cc2cccnc2)C1=O [Skp2 inhibitor C1 (SKPin C1)]	34.9% and 35.5%	35.5	18.9	18.6	5.39	2.44	3.65	9.12
CC1(C)CC(=O)c2c(C(F)(F)F)nn(-c3ccc(C(N)=O)c(N[C@H]4CC[C@H](O)CC4)c3)c2C1	23.7% and 29.5%	27.1	30.9	25.9	3.24	4.55	13.9	21.4
O=C(Nc1ccc(Cl)cc1)C1CCCN(C(=O)c2cccc(-c3ccco3)c2)C1 (stereo unspecified)	67.5% and 80.2%	71.6	52.6	39.4	64.4	77.1	29	43
Cc1oc2nc3c(c(NC(=O)CN4CCCC4=O)c2c1C)CCCC3 [Coluracetam]	95.4% and 96.3%	105	93.7	104	103	103	94.9	99.4
COc1cc(OC)cc(N(CCNC(C)C)c2ccc3ncc(-c4cnn(C)c4)nc3c2)c1	5.81% and 13.7%	12.4	50.6	54.4	34.8	34.9	24.7	31.9
CCCN(CCC)C(=O)C1=Cc2ccc(-c3ccc(C(=O)N4CCCC4)cc3)cc2N=C(N)C1 [Motolimod (VTX-2337)]	34.5% and 40.5%	38.8	33.2	25.7	26.5	31	21.7	29
CC1=C(C(=O)OCCN(Cc2ccccc2)c2ccccc2)C(c2cccc([N+](=O)[O-])c2)C(P2(=O)OCC(C)(C)CO2)=C(C)N1 (stereo unspecified) [Efonidipine]	78.8% and 87.3%	83.7	95.5	98.4	82.2	95.7	104	82.3
CC1(C)C=C(CN2C/C(=C\c3ccc(F)cc3)C(=O)/C(=C/c3ccc(F)cc3)C2)C(C)(C)N1O	1.83% and 3.61%	1.04	0.52	1.15	0.27	0.28	0.24	0.32
COc1ccc(-c2cc(=O)c3c(O)cc(O[C@@H]4O[C@H](CO[C@@H]5O[C@@H](C)[C@H](O)[C@@H](O)[C@H]5O)[C@@H](O)[C@H](O)[C@H]4O)cc3o2)cc1O [Diosmin]	90.8% and 97.8%	89.9	94.8	101	97.6	92.4	90.4	92.4
COC(=O)CC[C@H](NC(=O)[C@H](CC(=O)OC)NC(=O)OCc1ccccc1)C(=O)N[C@H](C(=O)N[C@@H](CC(=O)OC)C(=O)CF)C(C)C	101% and 95.3%	93.7	99.4	104	100	97.3	98.4	103
C[C@H]1C[C@H]2[C@@H]3CCC4=CC(=O)C=C[C@]4(C)[C@@]3(F)[C@@H](O)C[C@]2(C)[C@@]1(O)C(=O)CO [Betamethasone (Celestone)]	92.1% and 85.8%	89.5	86.1	98.4	92.8	86	84.4	108
COCCNCc1ccc(-c2cc3nccc(Oc4ccc(NC(=O)C5(C(=O)Nc6ccc(F)cc6)CC5)cc4F)c3s2)nc1 [Sitravatinib (MGCD516)]	14.2% and 25.4%	10.6	67.2	78.5	5.4	8.33	14.1	27.3
NC(=O)c1cccc(-c2cccc(OC(=O)NC3CCCCC3)c2)c1	95.8% and 91.2%	96.1	95	92.4	99.5	99	88.6	96.4
COc1nc(C)cnc1NS(=O)(=O)c1cccnc1-c1ccc(-c2nnco2)cc1 [Zibotentan (ZD4054)]	98.4% and 103%	98.4	99	97.6	100	97.5	102	105
O=S(=O)(NCCNCC=Cc1ccc(Br)cc1)c1cccc2cnccc12	77.6% and 78%	75.8	61.2	69.1	43.2	50	38.7	43.2
CCN(CC)C(=S)SSC(=S)N(CC)CC [Disulfiram (Antabuse)]	42.7% and 53.4%	53.3	14	14.4	27.1	32.5	14	20.8
